SMILES strings stand for the structures. Compounds without any hit were thinned out: in the full panel of roughly 83,000, 20% have a hit.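 Note: values are percent growth. 100 is the growth of untreated cells, values between 100 and 0 indicate rising inhibition; between -100 and 0 indicates cell death.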 Unmarked numbers belong to inactive results. Calls of active or inactive are those of the source. Rule for the calls: active = growth percent below 10; inactive = the rest.

Growth data for eight compounds are collected here from PubChem BioAssay (NCI).

What all share (assay): NCI-60 one-dose screen, 48 h (100 = growth as untreated, 0 = no growth, -100 = all killed)
Common to all, as to conditions: 10 µM unless noted

In assay [1] the test system is HCT-15 colon.
In assay [2] the test system is HT29 colon.
In assay [3] the test system is SNB-19 CNS.
Assay [4] has as its system U251 CNS.
Assay [5] concerns PC-3 prostate.
Assay [6] deals with SK-MEL-5 melanoma.
For assay [7], the system named is UACC-62 melanoma.
Assay [8] has as its system LOX IMVI melanoma.
For assay [9], the system named is SK-MEL-28 melanoma.
Assay [10] relates to SK-MEL-2 melanoma.
In assay [11] the test system is EKVX NSCLC.
Assay [12] relates to SN12C renal.
Assay [13] concerns UO-31 renal.
Assay [14] relates to TK-10 renal.
Assay [15] relates to ACHN renal.
Assay [16] concerns A498 renal.
The subject of assay [17] is CCRF-CEM leukemia.
Assay [18] concerns MOLT-4 leukemia.
Assay [19] relates to CAKI-1 renal.

Consider `COc1ccc(NC(=O)c2c(Nc3ccc(OC)cc3OC)n[nH]c2N)c(OC)c1`, for which the growth is 104% in assay [1]; 102% in assay [2]; 90.3% in assay [3]; 96.4% in assay [4]; 90.6% in [5]; 79.9% in assay [6]. In addition, the growth in [7] is 68%; in assay [8], 101%; in assay [9] it was 96.6%; in assay [10] it was 102%; in [11] it was 89.1%; in [12], 90%. In addition, the growth is 69.7% in [13]; 117% in assay [14]; 95% in assay [15]; 114% in [16]; 110% in [17]; 78.8% in assay [18].
For the compound `Cc1ccc(C(=O)NCCCNc2nccc(-n3ccc4cccnc43)n2)cc1`, the growth in assay [1] is 102%; in assay [2], 106%; in assay [3], 90.6%; in assay [4], 93.2%; in assay [5], 97.8%; in [6], 99.5%. Besides, the growth in assay [7] is 102%; in assay [8] it was 97%; in [9], 106%; in assay [10], 105%; in assay [11] it was 86.1%; in assay [12], 95.1%. Moreover, the growth in [13] is 85.9%; in assay [14], 67.7%; in assay [15], 83.2%; in assay [16] it was 81.7%; in [17] it was 107%; in assay [18], 94.1%.
In the case of `NC1=NC(SCc2ccccc2CCl)c2ncn(Cc3ccccc3CCl)c2N1` (stereo not given), the growth in [1] was 76.5%; in [2], 14.4%; in assay [3], 74.7%; in assay [4], 36.8%; in [5] it was 78.6%; in assay [6] it was 48.4%. Also, the growth is 34.2% in [7]; -80.2% (active) in [8]; 65.2% in assay [9]; -4.24% (active) in assay [10]; 77.9% in assay [11]; 37.8% in assay [12]. The growth was 61.3% in assay [13]; 56.2% in assay [14]; 31.8% in [15]; 32.4% in [19]; 7.36% (active) in assay [17].
On to `O=C(Nc1cccc(-n2cc(-c3ccncc3)c(-c3ccc(Cl)c(O)c3)n2)c1)Nc1ccc(Cl)c(C(F)(F)F)c1`, for which the growth is 1.04% (active) in assay [1]; -6.5% (active) in assay [2]; -28.8% (active) in assay [3]; -70.4% (active) in [4]; -10.4% (active) in assay [5]; -100% (active) in assay [6]. Also, the growth is -55.1% (active) in assay [7]; -75.8% (active) in assay [8]; -31.5% (active) in assay [9]; -60.4% (active) in assay [10]; 7.46% (active) in assay [12]; -6.09% (active) in assay [13]. Besides, the growth in [14] is -1.62% (active); in assay [15], 6.62% (active); in [19] it was 17.3%; in [16], 11.1%; in [17] it was -13.8% (active); in assay [18], -22.1% (active).
Take `CC(C)c1ccc2occ(C=C3C(=O)NC(=O)NC3=O)c(=O)c2c1`: the growth in assay [1] was 85.8%; in assay [2], 94.7%; in assay [3], 81%; in assay [4] it was 74.3%; in assay [5], 92%; in assay [6], 97.3%. The growth in [7] was 82.1%; in [8], 87.4%; in assay [9], 99.8%; in assay [10] it was 93.5%; in assay [11] it was 117%; in [12], 91.5%. Also, the growth in [13] was 86.6%; in assay [14], 84.6%; in [15], 104%; in assay [19] it was 103%; in assay [18] it was 66.8%.
As for `Cc1ccc(S(=O)(=O)Nc2c(Br)cc(Br)cc2C(N)=O)cc1`, the growth in assay [1] was 103%; in assay [2], 128%; in assay [3], 90.2%; in assay [4], 106%; in assay [5], 96.3%; in assay [6] it was 99.9%. Besides, the growth was 98.5% in assay [7]; 102% in assay [8]; 100% in assay [9]; 113% in [10]; 101% in [12]; 91.9% in assay [13]. The growth in assay [14] was 161%; in assay [15], 101%; in [19], 103%; in assay [16] it was 107%; in [17] it was 95.1%.
Consider `Cn1c(=O)cc(NC(=O)CN2CCN(c3cc4c(cc3F)c(=O)c(C(=O)O)cn4C3CC3)CC2)[nH]c1=O`, for which the growth in assay [1] was 99%; in assay [2], 103%; in [3], 98.4%; in assay [4], 101%; in assay [5] it was 95.2%; in [6], 101%. In addition, the growth in assay [7] is 96.3%; in [8], 99.5%; in assay [9], 107%; in assay [10], 107%; in [11], 92.9%; in assay [12], 97.4%. Also, the growth in assay [13] was 88.7%; in [14], 105%; in assay [15] it was 99.9%; in [16], 102%; in [17] it was 103%; in assay [18], 107%.
With `COc1cccc(CC(C)=C(c2ccc(OCCN3CCCCC3)cc2)c2ccc(OCCN3CCCCC3)cc2)c1`, the growth was -68.1% (active) in [1]; -77.9% (active) in assay [2]; -9.73% (active) in assay [3]; -83.7% (active) in [4]; 19.2% in [5]; -96% (active) in [6]. The growth is -72.7% (active) in assay [7]; -91.9% (active) in assay [8]; -87.9% (active) in [9]; -65.4% (active) in assay [10]; 18% in [11]; -42.3% (active) in assay [12]. The growth in [13] is -92.2% (active); in assay [14], 32.5%; in assay [15], -88.4% (active); in [16], 8.39% (active); in assay [17], -31.8% (active).
